Source: PubChem BioAssay (EPA / NIEHS)
Several values for one entry are separate records, joined by “and”; a condition that tells them apart may be missing. Equal values may be shown once. Results filed as inconclusive are left out. Where a structure was tested more than once in an assay, its records may differ in their call. Activity calls are given as the source filed them. The calls were made as follows, unless noted: active = hit-call score of the fitted dose curve at least 0.9, where 1 is the maximum; inconclusive = response in the unintended direction; inactive = score below 0.9.

Tests used:
[1] = molecular target: Nuclear receptor subfamily 1 group I member 3 (Homo sapiens) (UniProt Q14994); assay: ATG_CAR_TRANS: Attagene TRANS-FACTORIAL HepG2 Assay for human Constitutive Androstane Receptor (CAR) (AID 2282969); conditions: HepG2 Attagene TRANS-FACTORIAL CAR reporter;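 also: activators raise reporter mRNA above DMSO so AC50 marks induction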
Chain of Nuclear receptor subfamily 1 group I member 3 (Homo sapiens) (Q14994 whole entry, looked up, the tested form may be a part): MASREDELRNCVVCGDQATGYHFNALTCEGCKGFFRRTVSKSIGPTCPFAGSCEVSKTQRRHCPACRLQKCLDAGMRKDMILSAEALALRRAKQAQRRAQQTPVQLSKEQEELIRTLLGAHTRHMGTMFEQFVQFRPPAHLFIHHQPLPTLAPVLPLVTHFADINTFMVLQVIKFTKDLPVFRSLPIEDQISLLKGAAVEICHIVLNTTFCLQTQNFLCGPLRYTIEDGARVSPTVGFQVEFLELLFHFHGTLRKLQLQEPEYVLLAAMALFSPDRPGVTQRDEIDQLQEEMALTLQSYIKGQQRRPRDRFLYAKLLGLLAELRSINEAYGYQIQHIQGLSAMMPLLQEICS
How it was run: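 HepG2 cells transiently transfected with multiplexed GAL4-UAS reporter units expressing chimeric NR-Gal4 proteins; compound exposure 24 h. Reporter mRNA measured by RT-PCR, 6-FAM labelling, HpaI digestion and capillary electrophoresis; gain-of-signal fitted against DMSO baseline.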

[2] = ATG_M_19_TRANS: Attagene TRANS-FACTORIAL HepG2 Assay for M19 Transcription Factor (Internal Marker) (AID 2282974); conditions: HepG2 Attagene TRANS-FACTORIAL M19 internal marker reporter
How it was run: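 Fluorescence of 6-FAM-labelled reporter cDNA fragments, separated by capillary electrophoresis, served as the readout. These derived from HepG2 cells carrying transfected GAL4-UAS reporter units after 24 h dosing, with DMSO as negative control.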

[3] = molecular target: Nuclear receptor subfamily 4 group A member 2 (Homo sapiens) (UniProt P43354); assay: ATG_NURR1_TRANS: Attagene TRANS-FACTORIAL HepG2 Assay for human Nuclear Receptor Related Protein 1 (NURR1) (AID 2282985); conditions: HepG2 Attagene TRANS reporter, mRNA readout
Chain of Nuclear receptor subfamily 4 group A member 2 (Homo sapiens) (P43354 whole entry, looked up, the tested form may be a part): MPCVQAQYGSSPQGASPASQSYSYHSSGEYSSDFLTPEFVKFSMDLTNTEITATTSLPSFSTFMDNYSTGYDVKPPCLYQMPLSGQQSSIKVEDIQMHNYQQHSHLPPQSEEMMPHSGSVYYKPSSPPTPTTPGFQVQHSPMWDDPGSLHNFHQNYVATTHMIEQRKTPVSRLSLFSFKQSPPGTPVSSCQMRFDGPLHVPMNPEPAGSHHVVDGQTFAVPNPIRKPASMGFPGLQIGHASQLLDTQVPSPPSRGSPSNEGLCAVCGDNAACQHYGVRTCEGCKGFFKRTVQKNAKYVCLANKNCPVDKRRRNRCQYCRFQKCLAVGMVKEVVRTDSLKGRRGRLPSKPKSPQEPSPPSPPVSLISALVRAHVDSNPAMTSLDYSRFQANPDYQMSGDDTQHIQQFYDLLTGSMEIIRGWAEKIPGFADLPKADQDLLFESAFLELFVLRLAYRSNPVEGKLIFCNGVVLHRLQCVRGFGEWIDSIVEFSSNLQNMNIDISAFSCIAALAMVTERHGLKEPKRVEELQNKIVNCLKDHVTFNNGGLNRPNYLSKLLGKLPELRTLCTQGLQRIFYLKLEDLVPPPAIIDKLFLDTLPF
How it was run: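 HepG2 cells transiently transfected with GAL4-UAS reporter units and chimeric NR-Gal4 constructs; chemical exposure 24 h. Reporter mRNA quantified by RT-PCR, fluorescent labelling and capillary electrophoresis; gain of signal fitted relative to DMSO baseline.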

[4] = molecular target: human Vitamin D Receptor (VDR), VDR (gene 7421) (UniProt P11473); assay: ATG_VDR_TRANS: Attagene TRANS-FACTORIAL HepG2 Assay for human Vitamin D Receptor (VDR) (AID 2283022)
Chain of human Vitamin D Receptor (VDR), VDR (gene 7421) (P11473 whole entry, looked up, the tested form may be a part): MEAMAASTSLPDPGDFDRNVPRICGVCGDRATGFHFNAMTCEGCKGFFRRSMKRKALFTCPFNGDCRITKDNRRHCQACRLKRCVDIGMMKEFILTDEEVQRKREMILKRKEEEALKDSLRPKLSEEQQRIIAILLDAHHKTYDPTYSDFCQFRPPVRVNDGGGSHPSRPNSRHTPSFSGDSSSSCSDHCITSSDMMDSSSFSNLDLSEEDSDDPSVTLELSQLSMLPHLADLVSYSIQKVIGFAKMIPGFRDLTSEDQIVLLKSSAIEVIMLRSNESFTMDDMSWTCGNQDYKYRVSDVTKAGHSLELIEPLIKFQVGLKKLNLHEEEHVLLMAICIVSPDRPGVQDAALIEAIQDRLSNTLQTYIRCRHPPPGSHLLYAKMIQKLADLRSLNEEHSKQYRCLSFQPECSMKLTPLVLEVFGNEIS
How it was run: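 Transactivation by an exogenous VDR-Gal4 chimera in transiently transfected HepG2 cells was measured as reporter transcript level 24 hours after chemical treatment. RT-PCR products were analysed by capillary electrophoresis and fitted in the positive direction relative to DMSO.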

[5] = molecular target: Peroxisome proliferator-activated receptor gamma (Homo sapiens) (UniProt P37231); assay: OT_PPARg_PPARgSRC1_0480: Odyssey Thera (OT) 8-hour Protein-Complementation Assay for Peroxisome Proliferator-activated Receptor Gamma / SRC-1 Co-activator (AID 2283387);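 also: nuclear to cytoplasmic split Venus YFP fluorescence ratio reporting PPARg SRC-1 interaction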
Chain of Peroxisome proliferator-activated receptor gamma (Homo sapiens) (P37231 whole entry, looked up, the tested form may be a part): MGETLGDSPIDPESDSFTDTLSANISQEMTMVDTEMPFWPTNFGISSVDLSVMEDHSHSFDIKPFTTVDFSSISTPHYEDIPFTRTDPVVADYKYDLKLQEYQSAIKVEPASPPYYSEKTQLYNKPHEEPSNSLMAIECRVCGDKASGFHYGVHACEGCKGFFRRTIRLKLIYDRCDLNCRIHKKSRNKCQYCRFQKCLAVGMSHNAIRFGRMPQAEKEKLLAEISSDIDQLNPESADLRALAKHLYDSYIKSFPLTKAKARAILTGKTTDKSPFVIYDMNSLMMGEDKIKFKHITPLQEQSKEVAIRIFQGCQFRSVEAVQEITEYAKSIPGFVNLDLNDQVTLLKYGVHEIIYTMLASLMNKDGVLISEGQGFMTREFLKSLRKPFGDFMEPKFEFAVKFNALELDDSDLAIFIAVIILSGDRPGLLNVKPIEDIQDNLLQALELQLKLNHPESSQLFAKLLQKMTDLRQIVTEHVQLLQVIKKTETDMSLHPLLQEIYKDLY
How it was run: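 Split-YFP (IFP1/IFP2) PPARg/SRC-1 reporter, HEK293T, 37 °C, 5% CO2; 8 h compound; formaldehyde fix + Draq5; high-content imaging, N/C ratio, ≥350 cells/image, positive direction vs DMSO.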

[6] = molecular target: Peroxisome proliferator-activated receptor gamma (Homo sapiens) (UniProt P37231); assay: OT_PPARg_PPARgSRC1_1440: Odyssey Thera (OT) 24-hour Protein-Complementation Assay for Peroxisome Proliferator-activated Receptor Gamma/ SRC-1 Co-activator (AID 2283388);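 also: nuclear to cytoplasmic ratio of reconstituted Venus YFP fluorescence in fixed imaged cells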
How it was run: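 Readout is the 488 nm N/C fluorescence ratio from fixed, Draq5-stained HEK293T cells after 24 h compound exposure. Cells carried transiently transfected PPARg and SRC-1 fused to Venus fragments, transfected 48 h before treatment.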

[7] = TOX21_p53_BLA_p2_viability: Viability Assessment in the Tox21 HCT-116 p53 Agonism Beta-lactamase Assay, Phase 2 (AID 2283591);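 also: compound exposure lasted 16 h at 37 °C; actives lower the ATP signal meaning cytotoxicity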
How it was run: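 HCT-116 p53-bla cells (4000/well) rested 5 h at 37C, then received compounds in DMSO (217-fold dilution) for 16 h at 37C, 5% CO2. After the CCF4 read, CellTiter-Glo was added; ATP luminescence was read after 30 min at room temperature.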

[8] = molecular target: Cellular tumor antigen p53 (Homo sapiens) (UniProt P04637); assay: TOX21_p53_BLA_p2_ratio: Tox21 HCT-116 p53 Agonism Beta-lactamase Assay, Ratio, Phase 2 (AID 2283592)
Chain of Cellular tumor antigen p53 (Homo sapiens) (P04637 whole entry, looked up): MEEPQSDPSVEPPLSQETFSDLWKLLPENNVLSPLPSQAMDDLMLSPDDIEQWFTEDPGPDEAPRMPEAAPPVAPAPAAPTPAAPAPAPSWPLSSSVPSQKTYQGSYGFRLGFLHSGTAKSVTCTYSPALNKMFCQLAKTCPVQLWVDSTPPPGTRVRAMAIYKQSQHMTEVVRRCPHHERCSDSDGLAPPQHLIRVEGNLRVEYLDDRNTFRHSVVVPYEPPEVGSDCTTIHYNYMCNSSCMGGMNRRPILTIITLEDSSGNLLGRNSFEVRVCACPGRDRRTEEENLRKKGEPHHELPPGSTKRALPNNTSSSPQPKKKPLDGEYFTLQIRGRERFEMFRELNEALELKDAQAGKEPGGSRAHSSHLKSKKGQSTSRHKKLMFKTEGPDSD
How it was run: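 Gain-of-signal p53 agonism was scored from the beta-lactamase FRET ratio (460/530 nm, 405 nm excitation) in HCT116 cells treated 16 h at 37C, 5% CO2, with DMSO serving as negative control and baseline.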

[9] = TOX21_p53_BLA_p3_viability: Viability Assessment in the Tox21 HCT-116 p53 Agonism Beta-lactamase Assay, Phase 3 (AID 2283593);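 also: cells exposed to compound for 16 h before reading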
How it was run: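 HCT-116 cells (4000/well) rested 5 h at 37C, then got DMSO compounds by pin tool (217-fold dilution) for 16 h at 37C, 5% CO2. After the bla read, CellTiter-Glo was added and luminescence read at 30 min, room temperature.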

[10] = TOX21_p53_BLA_p4_viability: Viability Assessment in the Tox21 HCT-116 p53 Agonism Beta-lactamase Assay, Phase 4 (AID 2283597);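 also: hits lower the luminescence signal meaning cytotoxicity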
How it was run: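 Following a 16 h exposure at 37C, the treated HCT116 wells were first read for the FRET ratio. They were then lysed with CellTiter-Glo, and ATP luminescence was recorded after 30 min at room temperature.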

[11] = TOX21_p53_BLA_p5_viability: Viability Assessment in the Tox21 HCT-116 p53 Agonism Beta-lactamase Assay, Phase 5 (AID 2283600)
How it was run: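 After the 460/530 nm beta-lactamase measurement, the wells received an ATP-detection luciferase reagent; signal was read 30 min later at RT. Compound treatment lasted 16 h on cells pre-incubated 5 h post-seeding.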

[12] = molecular target: human Peroxisome Proliferator-activated Receptor delta (PPARd), PPARD (gene 5467) (UniProt Q03181); assay: ATG_PPARd_TRANS: Attagene TRANS-FACTORIAL HepG2 Assay for human Peroxisome Proliferator-activated Receptor delta (PPARd) (AID 2283002)
How it was run: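 Multiplexed trans-activation format: HepG2 liver cells expressing exogenous NR-Gal4 chimeras and GAL4-UAS reporters were exposed for 24 h. Reporter mRNA was detected by RT-PCR with capillary electrophoresis fluorescence; activity fitted as gain of signal relative to DMSO.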

[13] = ACEA_ER_AUC_viability: ACEA Biosciences xCELLigence Real-Time Cell Analysis on Estrogen Receptor Agonism for Viability (AID 2283782);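 also: continuous compound exposure with impedance area under curve over 80 h; hit means loss of impedance signal meaning reduced cell growth or viability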
How it was run: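 T-47D human breast cells in phenol red-free RPMI1640 with 10% charcoal-stripped FBS were dosed with an 8-point 1:4 dilution series from 100 uM top final concentration, in duplicate. Impedance-based growth was followed for 80 h; AUC analysed versus DMSO.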

[14] = ATG_GAL4_TRANS: Attagene TRANS-FACTORIAL HepG2 Assay for GAL4 (Internal Marker) (AID 2282976); conditions: HepG2 Attagene TRANS GAL4 internal marker reporter
How it was run: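 In transfected human HepG2 liver cells dosed 24 h, GAL4 reporter mRNA serves as a baseline marker. Detection by RT-PCR with fluorescent capillary electrophoresis, activity fitted upward relative to DMSO.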

[15] = molecular target: Oxysterols receptor LXR-beta (Homo sapiens) (UniProt P55055); assay: ATG_LXRb_TRANS: Attagene TRANS-FACTORIAL HepG2 Assay for human Liver X Receptor beta (LXRb) (AID 2282981); conditions: HepG2 Attagene TRANS GAL4-LXRb reporter, mRNA
How it was run: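 HepG2 cells transiently transfected with multiple reporter transcription units carrying chimeric NR-Gal4 proteins acting on GAL4-UAS reporters; compound exposure 24 h. Reporter mRNA quantified by RT-PCR, 6-FAM labelling, HpaI digestion and capillary electrophoresis; gain of signal versus DMSO.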

[16] = molecular target: Bile acid receptor (Homo sapiens) (UniProt Q96RI1); assay: ATG_IR1_CIS: Attagene CIS-FACTORIAL HepG2 Assay for human Nuclear Receptor Subfamily 1 Group H Member 4 (NR1H4), IR1 submotif (AID 2282946; active = hit-call score of the fitted dose curve at least 0.9, where 1 is the maximum; inactive = score below 0.9); conditions: IR1 reporter transcription, actives raise or lower the signal
Chain of Bile acid receptor (Homo sapiens) (Q96RI1 whole entry, looked up): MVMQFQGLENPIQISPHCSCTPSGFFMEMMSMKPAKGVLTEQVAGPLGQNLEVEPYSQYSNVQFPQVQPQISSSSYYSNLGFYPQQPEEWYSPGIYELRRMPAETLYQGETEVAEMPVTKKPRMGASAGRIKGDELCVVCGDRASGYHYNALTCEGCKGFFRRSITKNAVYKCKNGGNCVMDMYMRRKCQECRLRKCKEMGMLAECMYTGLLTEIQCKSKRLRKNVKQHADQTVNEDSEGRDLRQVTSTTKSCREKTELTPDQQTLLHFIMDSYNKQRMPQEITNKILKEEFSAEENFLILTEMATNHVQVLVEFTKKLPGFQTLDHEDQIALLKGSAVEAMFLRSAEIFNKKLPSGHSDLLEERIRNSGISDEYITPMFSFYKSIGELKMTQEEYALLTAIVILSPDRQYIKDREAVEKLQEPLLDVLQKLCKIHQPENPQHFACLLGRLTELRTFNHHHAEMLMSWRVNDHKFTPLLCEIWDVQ
How it was run: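 Transient MRTU transfection, HepG2; 24 h dosing; RNA → RT-PCR → 6-FAM primer extension → HpaI digest → capillary electrophoresis fluorescence. Gain/loss of signal fitted relative to DMSO.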

[17] = molecular target: human Thyroid Receptor alpha (THRa1), THRA (gene 7067) (UniProt P10827); assay: ATG_THRa1_TRANS: Attagene TRANS-FACTORIAL HepG2 Assay for human Thyroid Receptor alpha (THRa1) (AID 2283014)
Chain of human Thyroid Receptor alpha (THRa1), THRA (gene 7067) (P10827 whole entry, looked up, the tested form may be a part): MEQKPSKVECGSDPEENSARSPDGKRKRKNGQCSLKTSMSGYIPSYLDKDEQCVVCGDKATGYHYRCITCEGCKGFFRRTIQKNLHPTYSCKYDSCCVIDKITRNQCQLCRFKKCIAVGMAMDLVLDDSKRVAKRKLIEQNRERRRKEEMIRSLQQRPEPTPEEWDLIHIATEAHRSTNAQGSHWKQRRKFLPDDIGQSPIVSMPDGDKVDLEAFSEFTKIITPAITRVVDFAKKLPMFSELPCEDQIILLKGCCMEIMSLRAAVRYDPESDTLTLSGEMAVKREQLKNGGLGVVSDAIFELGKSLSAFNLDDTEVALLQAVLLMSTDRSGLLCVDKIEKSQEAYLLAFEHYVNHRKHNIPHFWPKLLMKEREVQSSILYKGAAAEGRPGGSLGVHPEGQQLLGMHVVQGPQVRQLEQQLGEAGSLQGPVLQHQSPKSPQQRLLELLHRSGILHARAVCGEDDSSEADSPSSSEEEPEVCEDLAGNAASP
How it was run: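 Transcripts from GAL4-UAS-driven reporters, measured after 24 h compound exposure by RT-PCR plus capillary electrophoresis of 6-FAM-labeled fragments, were fitted for gain of signal relative to DMSO. Cells: transiently transfected HepG2 expressing NR-Gal4 chimeras.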

[18] = molecular target: human Peroxisome Proliferator-activated Receptor alpha (PPARa), PPARA (gene 5465) (UniProt Q07869); assay: ATG_PPARa_TRANS: Attagene TRANS-FACTORIAL HepG2 Assay for human Peroxisome Proliferator-activated Receptor alpha (PPARa) (AID 2283001);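 as to AC50: potency for gain of reporter signal over DMSO so agonist or activator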
Chain of human Peroxisome Proliferator-activated Receptor alpha (PPARa), PPARA (gene 5465) (Q07869 whole entry, looked up, the tested form may be a part): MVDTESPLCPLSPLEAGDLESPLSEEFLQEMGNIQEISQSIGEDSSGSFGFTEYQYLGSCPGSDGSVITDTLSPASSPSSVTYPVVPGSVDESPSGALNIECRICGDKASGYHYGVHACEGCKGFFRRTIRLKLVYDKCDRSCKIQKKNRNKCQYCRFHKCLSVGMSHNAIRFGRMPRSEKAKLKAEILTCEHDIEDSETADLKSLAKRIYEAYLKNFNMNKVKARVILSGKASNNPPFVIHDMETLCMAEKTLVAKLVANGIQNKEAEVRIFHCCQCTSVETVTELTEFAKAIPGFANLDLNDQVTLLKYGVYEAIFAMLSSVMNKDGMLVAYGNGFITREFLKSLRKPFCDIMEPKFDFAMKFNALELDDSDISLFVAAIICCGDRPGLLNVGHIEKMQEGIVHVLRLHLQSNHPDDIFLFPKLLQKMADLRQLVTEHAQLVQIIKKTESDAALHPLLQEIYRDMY
How it was run: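 HepG2 cells transiently transfected with multiplexed GAL4-UAS reporter units and chimeric NR-Gal4 constructs were dosed for 24 h. Reporter mRNA was measured by RT-PCR with fluorescent labelling and capillary electrophoresis; gain of signal fitted against DMSO.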

[19] = molecular target: human RAR-related Orphan Receptor gamma (RORg), RORC (gene 6097) (UniProt P51449); assay: ATG_RORg_TRANS: Attagene TRANS-FACTORIAL HepG2 Assay for human RAR-related Orphan Receptor gamma (RORg) (AID 2283011)
Chain of human RAR-related Orphan Receptor gamma (RORg), RORC (gene 6097) (P51449 whole entry, looked up, the tested form may be a part): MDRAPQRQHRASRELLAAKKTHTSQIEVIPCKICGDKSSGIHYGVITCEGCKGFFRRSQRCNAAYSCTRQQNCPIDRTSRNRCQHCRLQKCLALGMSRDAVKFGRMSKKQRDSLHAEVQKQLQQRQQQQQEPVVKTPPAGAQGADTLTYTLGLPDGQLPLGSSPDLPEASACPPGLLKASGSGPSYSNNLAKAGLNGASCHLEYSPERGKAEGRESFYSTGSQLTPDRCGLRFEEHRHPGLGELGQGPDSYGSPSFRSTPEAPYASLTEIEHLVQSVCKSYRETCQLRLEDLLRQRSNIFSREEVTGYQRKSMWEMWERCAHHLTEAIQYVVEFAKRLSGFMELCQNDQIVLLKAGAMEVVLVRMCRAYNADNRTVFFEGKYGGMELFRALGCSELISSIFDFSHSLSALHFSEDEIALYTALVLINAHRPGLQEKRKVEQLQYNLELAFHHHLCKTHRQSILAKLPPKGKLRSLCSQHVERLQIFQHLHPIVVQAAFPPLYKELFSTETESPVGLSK
How it was run: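 Reporter transcripts from a transfected RORg-GAL4 chimera in HepG2 cells were quantified 24 h after dosing by RT-PCR, 6-FAM labelling, HpaI digestion and capillary electrophoresis; increases over DMSO baseline were fitted.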

[20] = molecular target: Oxysterols receptor LXR-alpha (Homo sapiens) (UniProt Q13133); assay: ATG_LXRa_TRANS: Attagene TRANS-FACTORIAL HepG2 Assay for human Liver X Receptor alpha (LXRa) (AID 2282980); conditions: HepG2 Attagene TRANS reporter, LXRa transactivation
Chain of Oxysterols receptor LXR-alpha (Homo sapiens) (Q13133 whole entry, looked up, the tested form may be a part): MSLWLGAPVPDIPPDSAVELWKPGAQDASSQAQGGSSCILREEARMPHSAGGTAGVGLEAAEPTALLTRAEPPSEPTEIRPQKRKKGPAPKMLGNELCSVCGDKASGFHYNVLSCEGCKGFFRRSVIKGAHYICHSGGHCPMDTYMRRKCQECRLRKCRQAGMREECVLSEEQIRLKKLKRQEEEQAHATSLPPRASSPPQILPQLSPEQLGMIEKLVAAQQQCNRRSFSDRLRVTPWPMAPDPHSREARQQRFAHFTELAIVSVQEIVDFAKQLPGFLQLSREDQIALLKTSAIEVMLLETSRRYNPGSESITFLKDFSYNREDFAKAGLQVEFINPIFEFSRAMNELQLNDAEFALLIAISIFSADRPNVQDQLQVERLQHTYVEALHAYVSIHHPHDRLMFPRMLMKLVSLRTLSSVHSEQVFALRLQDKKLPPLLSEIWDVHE
How it was run: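 Chemical-induced reporter mRNA measured by RT-PCR with fluorescent labelling and capillary electrophoresis after 24 h dosing of transiently transfected HepG2 cells expressing exogenous NR-Gal4 chimeras; increases scored against DMSO baseline.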

CCc1cccc(C)c1N(C(=O)CCl)[C@@H](C)COC
outcome [1]: inactive
outcome [2]: inactive
outcome [3]: inactive
outcome [4]: inactive
outcome [5]: inactive
outcome [6]: inactive
outcome [7]: inactive
outcome [8]: inactive
outcome [9]: inactive
outcome [10]: inactive
outcome [11]: inactive

c1ccc(P(c2ccccc2)c2ccccc2)cc1
outcome [1]: inactive
outcome [12]: inactive
outcome [5]: inactive
outcome [6]: inactive
outcome [7]: inactive
outcome [9]: inactive
outcome [10]: inactive
outcome [11]: inactive
AC50 [13]: 82.9 µM (active)

Cc1ncc(C[n+]2csc(CCO)c2C)c(N)n1
outcome [2]: inactive
outcome [14]: inactive
outcome [15]: inactive
outcome [3]: inactive
outcome [7]: inactive
outcome [8]: inactive
outcome [9]: inactive
outcome [11]: inactive
outcome [13]: inactive

CC1OC(C)OC(C)O1 (configuration not stated)
outcome [16]: inactive
outcome [2]: inactive
outcome [14]: inactive
outcome [12]: inactive
outcome [17]: inactive
outcome [7]: inactive
outcome [8]: inactive
AC50 [9]: 42.6 µM (active)
outcome [9]: inactive
outcome [11]: inactive
outcome [13]: inactive

Nc1ccc(-c2ccc(N)c(N)c2)cc1N
outcome [16]: inactive
outcome [15]: inactive
outcome [18]: inactive
outcome [12]: inactive
outcome [19]: inactive
outcome [4]: inactive
outcome [13]: inactive

CC(C)(C)C(O)C(Oc1ccc(-c2ccccc2)cc1)n1cncn1 (configuration not stated)
AC50 [16]: 55.2 µM (active)
outcome [2]: inactive
outcome [14]: inactive
AC50 [3]: 53.9 µM (active)
outcome [12]: inactive
outcome [4]: inactive

O=C(O)CCCc1ccc(N(CCCl)CCCl)cc1
outcome [16]: inactive
outcome [2]: inactive
outcome [14]: inactive
outcome [3]: inactive
outcome [18]: inactive
outcome [12]: inactive
AC50 [8]: 64.5 µM (active) and 68.4 µM (active) and 32.3 µM (active)
outcome [9]: inactive
outcome [10]: inactive
outcome [11]: inactive
AC50 [13]: 27.3 µM (active)

SCc1ccco1
outcome [16]: inactive
outcome [1]: inactive
outcome [2]: inactive
outcome [3]: inactive
AC50 [18]: 33 µM (active)
outcome [12]: inactive
outcome [4]: inactive
outcome [13]: inactive

Oc1ccc(Cl)cc1
outcome [1]: inactive
outcome [20]: inactive
outcome [19]: inactive
outcome [17]: inactive
outcome [4]: inactive
outcome [5]: inactive
outcome [6]: inactive
outcome [7]: inactive
outcome [8]: inactive
outcome [10]: inactive
outcome [11]: inactive
outcome [13]: inactive

Oc1ccc(C2(c3ccc(O)cc3)c3ccccc3-c3ccccc32)cc1
outcome [16]: inactive
outcome [14]: inactive
outcome [20]: inactive
outcome [3]: inactive
outcome [18]: inactive
outcome [17]: inactive
outcome [7]: inactive
AC50 [8]: 265 nM (active)
AC50 [9]: 0.237 µM (active)
outcome [10]: inactive
AC50 [11]: 74 µM (active)

CCCCCCCCCCCCCCCC[N+](C)(C)C
outcome [1]: inactive
outcome [14]: inactive
outcome [20]: inactive
outcome [3]: inactive
AC50 [18]: 49.2 µM (active)
outcome [12]: inactive
outcome [19]: inactive
outcome [4]: inactive
outcome [5]: inactive
outcome [6]: inactive
AC50 [13]: 10.9 µM (active)

CCC(C)c1cc([N+](=O)[O-])cc([N+](=O)[O-])c1OC(=O)C=C(C)C (configuration not stated)
AC50 [16]: 26.5 µM (active)
outcome [1]: inactive
outcome [14]: inactive
outcome [3]: inactive
outcome [18]: inactive
outcome [12]: inactive
outcome [7]: inactive
AC50 [8]: 13800 nM (active)
outcome [9]: inactive
AC50 [10]: 13.2 µM (active)
outcome [11]: inactive
